A short description of assay [1]: compound effects on differentiated 3T3-L1 adipocyte viability – cell-based, 3T3-L1 adipocytes, calcein-AM fluorescence, 48 h, basal, profiling panel (AID 1163). Particulars: 3T3-L1 adipocytes viability, higher = more signal.
Assay [2] in a line: compound effects on hepatocellular carcinoma cell viability – HepG2, calcein-AM fluorescence, 48 h, basal, profiling panel (AID 1164). Particulars: higher = more signal.
A short description of assay [3]: compound effects on multiple myeloma cell viability – MM1S, calcein-AM fluorescence, 48 h, basal, profiling panel (AID 1165).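 Note: viability of MM1S multiple myeloma cells under basal unstimulated conditions.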 Particulars: higher = more signal.
Assay [4] is described as follows: calcein-AM signal in unstimulated myeloma cells – cell-based, calcein-AM fluorescence, 48 h, PK04 Diversity Set, profiling panel (AID 1166).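 Note: cells grown under basal conditions without added stimulus.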 Particulars: RPMI8226 myeloma viability, higher = more signal.
The nature of assay [5]: JC-1 mitochondrial signal, unstimulated HepG2 cells – cell-based, JC-1 fluorescence, 24 h, 100 nL compound, profiling panel (AID 1167). Particulars: HepG2 mitochondrial potential, higher = more signal.
Assay [6] is described as follows: JC-1 mitochondrial signal, unstimulated adipocytes – cell-based, JC-1 fluorescence, 3T3-L1 adipocytes, 24 h, 100 nL compound, profiling panel (AID 1168). Particulars: JC-1 mitochondrial fluorescence, higher = more signal, called active from +8 up or from −8 down.
The nature of assay [7]: JC-1 mitochondrial signal, unstimulated myeloma cells – cell-based, JC-1 fluorescence, RPMI8226, 24 h, 100 nL compound, profiling panel (AID 1169). Particulars: JC-1 mitochondrial potential fluorescence, higher = more signal.
A short description of assay [8]: JC-1 mitochondrial signal, unstimulated MM1S myeloma – cell-based, JC-1 fluorescence, 24 h, 100 nL compound, profiling panel (AID 1170). Particulars: MM1S mitochondrial potential, higher = more signal.
The nature of assay [9]: resazurin metabolic signal in A549 cells – cell-based, resazurin fluorescence, 24 h, PK04 Diversity Set, profiling panel (AID 1171). Particulars: A549 viability, higher = more signal, called active from +8 up or from −8 down. Background: The colour change of resazurin is a common sign of viable cells or microbes.
A short description of assay [10]: resazurin metabolic signal in HepG2 cells – cell-based, resazurin fluorescence, 24 h, PK04 Diversity Set, profiling panel (AID 1172). Particulars: HepG2 viability, higher = more signal.
A short description of assay [11]: budding yeast growth changes without added modifier – OD600, strain BY4716, 24 h, basal condition, primary screen (AID 1173). Particulars: S. cerevisiae BY4716 growth, OD600, 24 h; higher = more signal, called active from +8 up or from −8 down.
A short description of assay [12]: viability profiling in MM1S myeloma cells – cell-based, resazurin fluorescence, basal, 24 h, PK04 Diversity Set, profiling panel (AID 1174). Particulars: higher = more signal, called active from +8 up or from −8 down.
For assay [13], the target named is Dihydroorotate dehydrogenase (quinone), mitochondrial (Plasmodium falciparum (isolate 3D7)) (UniProt Q08210). The assay can be described thus: inhibition of P. falciparum DHODH – biochemical, C-terminal His tag, absorbance 600 nm, primary screen (AID 1175).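 Note: recombinant parasite enzyme with a five histidine tag at its C terminus.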 Particulars: PfDHODH enzyme, DCIP absorbance 600 nm; higher = more signal, called active from +8 up or from −8 down.

A short description of assay [14]: growth modulation of vineyard yeast isolate – strain RM11-1a, OD600, basal, 24 h, primary screen (AID 1177).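 Note: cultures grown under basal conditions with no added stressor.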 Particulars: S. cerevisiae RM11-1a growth, OD600, 24 h; higher = more signal, called active from +8 up or from −8 down.
Assay [15] is described as follows: growth of efflux-deficient E. coli DRC39 – strain DRC39, OD650, 24 h, E. coli filamentation inducers, primary screen (AID 1178).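 Note: growth measured as culture turbidity by optical density at 650 nm.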 Particulars: E. coli DRC39 acrAB, higher = more signal, called active from +8 up or from −8 down.
The nature of assay [16]: growth of efflux-deficient E. coli DRC39 – strain DRC39, OD650, 48 h, E. coli filamentation inducers, primary screen (AID 1179).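 Note: screen aims at cell division blockers that make cells filament.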 Particulars: E. coli DRC39 delta-acrAB growth, higher = more signal, called active from +8 up or from −8 down.
The nature of assay [17]: viability profiling in RPMI8226 myeloma cells – cell-based, resazurin fluorescence, basal, 24 h, PK04 Diversity Set, profiling panel (AID 1180).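 Note: RPMI8826 multiple myeloma cell line at 5000 cells per well.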 Particulars: higher = more signal.
Assay [18] concerns the target E3 ubiquitin-protein ligase XIAP (Homo sapiens) (UniProt P98170). The assay is described as follows: small molecules binding XIAP protein – biophysical, small-molecule microarray, fluorescence 635 nm, primary screen (AID 1181).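 Note: score merges 667 nm emission and signal to noise over triplicate slides.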 Particulars: higher = more signal.
Assay [19] relates to XIP peptide (Xip251-270) binding. The assay is described as follows: XIP fragment 251-270 binding compounds – biochemical, small-molecule microarray, fluorescence 635/667 nm, 0.1 µg/mL protein, primary screen (AID 1182). Particulars: fluorescent protein binding, 635 nm, higher = more signal, called active from +8 up or from −8 down.
The test system of assay [20] is XIP peptide (Xip251-270). The assay can be described thus: compounds binding XIP fragment 251-270 – biochemical, small-molecule microarray, fluorescence 635/667 nm, 0.5 µg/mL protein, primary screen (AID 1183). Particulars: fluorescence 635 nm, higher = more signal.

SMILES strings stand for the structures. Activity calls are given as the source filed them.

Chain of E3 ubiquitin-protein ligase XIAP (Homo sapiens) (P98170 whole entry, looked up, the tested form may be a part): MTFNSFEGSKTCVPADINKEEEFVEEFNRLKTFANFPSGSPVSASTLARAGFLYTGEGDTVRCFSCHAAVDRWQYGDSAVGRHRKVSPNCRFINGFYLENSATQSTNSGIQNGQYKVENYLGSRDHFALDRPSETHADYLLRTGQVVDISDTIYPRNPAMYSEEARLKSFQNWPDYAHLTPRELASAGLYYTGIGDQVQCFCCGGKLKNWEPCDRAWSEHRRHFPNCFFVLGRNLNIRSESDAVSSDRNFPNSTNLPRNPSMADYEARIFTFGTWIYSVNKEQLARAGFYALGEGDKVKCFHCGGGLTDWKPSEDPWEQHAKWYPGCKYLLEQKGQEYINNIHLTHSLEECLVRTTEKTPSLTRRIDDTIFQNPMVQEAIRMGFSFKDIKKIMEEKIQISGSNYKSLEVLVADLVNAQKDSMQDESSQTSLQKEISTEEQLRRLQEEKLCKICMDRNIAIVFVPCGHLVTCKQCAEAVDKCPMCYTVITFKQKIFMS
Chain of Dihydroorotate dehydrogenase (quinone), mitochondrial (Plasmodium falciparum (isolate 3D7)) (Q08210 whole entry, looked up): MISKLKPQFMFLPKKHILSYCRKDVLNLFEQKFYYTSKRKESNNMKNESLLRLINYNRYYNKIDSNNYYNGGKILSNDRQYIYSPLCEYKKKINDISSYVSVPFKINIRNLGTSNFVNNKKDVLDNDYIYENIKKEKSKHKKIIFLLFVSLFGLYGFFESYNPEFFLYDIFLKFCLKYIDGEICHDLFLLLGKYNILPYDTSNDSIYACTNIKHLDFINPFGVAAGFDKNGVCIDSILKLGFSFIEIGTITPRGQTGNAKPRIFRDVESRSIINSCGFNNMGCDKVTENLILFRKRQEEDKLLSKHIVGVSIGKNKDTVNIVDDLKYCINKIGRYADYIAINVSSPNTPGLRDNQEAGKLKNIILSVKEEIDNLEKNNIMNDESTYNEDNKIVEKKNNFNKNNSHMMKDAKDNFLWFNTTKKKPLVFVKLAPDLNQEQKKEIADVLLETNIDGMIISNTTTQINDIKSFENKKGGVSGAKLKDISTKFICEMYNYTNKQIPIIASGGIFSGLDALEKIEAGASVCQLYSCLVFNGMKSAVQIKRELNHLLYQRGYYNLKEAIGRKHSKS

In the case of `CO[C@H]1O[C@H](CO)[C@@H](OC(=O)Nc2ccccc2)[C@H](OC(=O)Nc2ccc3c(c2)OCO3)[C@H]1OC(=O)Nc1ccc2c(c1)OCO2`, the z-score in [1] was 1.27; in assay [2], -1.27; in [3], -1.03; in assay [4], -1.98; in assay [5], -0.136; in assay [6] it was 3.03 (inactive). The z-score in assay [7] is -0.629; in assay [8], 0.398; in assay [9], -1.33 (inactive); in assay [10], -0.697; in [11], -0.613 (inactive); in assay [12], -0.652 (inactive). Besides, the z-score was 1.69 (inactive) in assay [14], 2.13 (inactive) in assay [15], 0.828 (inactive) in [16] and -0.638 in [17]. The composite z-score in [13] is -0.48 (inactive); in assay [18], 0.137; in assay [19], 1.04 (inactive); in [20] it was 0.846.
As to `C=CCNC(=O)[C@@H]1[C@H]2C(=O)O[C@H](c3ccccc3)[C@H](c3ccccc3)N2[C@H](c2ccc(O)cc2)[C@@]12C(=O)N(C(=O)OCCOC)c1ccc(C#Cc3ccc(OC)cc3)cc12`, the z-score is 1.24 in assay [1]; 0.216 in assay [2]; -1.58 in assay [3]; -2.52 in assay [4]; -0.914 in assay [5]; 3.45 (inactive) in assay [6]. Further, the z-score in assay [7] was -0.351; in [8], 0.0591; in [9] it was 0.834 (inactive); in [10], -0.35; in assay [11], -0.468 (inactive); in [12], 0.699 (inactive). The z-score is 0.964 (inactive) in assay [14], 0.236 (inactive) in assay [15], 0.83 (inactive) in assay [16] and 0.804 in assay [17]. For the same molecule, the composite z-score in assay [13] is 0.21 (inactive); in assay [18], 0.14; in assay [19], 0.688 (inactive); in assay [20], 0.656.
For the molecule `[N-]=[N+]=NCc1ccccc1C[C@@]1(C(=O)NCc2ccccc2)N=C(c2ccc(OCCCO)cc2)O[C@@H]1c1ccccc1`, the z-score in [1] was 0.904; in [2] it was -1.34; in assay [3], -2.85; in [4] it was -3.02; in assay [5], 0.634; in assay [6], 0.187 (inactive). The z-score in assay [7] was -0.876; in [8], -0.758; in assay [9], 0.507 (inactive); in [10] it was 1.72; in assay [11], 1.47 (inactive); in [12] it was -0.544 (inactive). Besides, the z-score in assay [14] was 0.971 (inactive); in [15], 1.61 (inactive); in assay [16] it was 0.407 (inactive); in [17] it was -0.732. The composite z-score was -0.112 (inactive) in assay [13], -0.0172 in [18], 0.746 (inactive) in [19] and -0.409 in assay [20].
`CCCCCN1CC=CC23O[C@@H]4/C=C\CCC(C)OC(=O)C4[C@H]2C(=O)N(CCO)[C@@H]3C1=O` (stereo not given in full): the z-score in assay [1] was 2.4; in [2], 0.277; in [3] it was 2.91; in assay [4], -0.245; in assay [5], 0.419; in assay [6], 1.74 (inactive). Further, the z-score was 0.791 in assay [7]; 1.17 in assay [8]; 0.095 (inactive) in assay [9]; 0.355 in assay [10]; -0.734 (inactive) in assay [11]; 1.32 (inactive) in [12]. In addition, the z-score in [14] is 0.121 (inactive); in assay [15] it was 1.34 (inactive); in assay [16], 1.11 (inactive); in assay [17] it was 1.22. For the same molecule, the composite z-score in [13] was 0.0255 (inactive); in assay [18] it was 0.272; in assay [19], 0.642 (inactive); in assay [20], -0.927.
Regarding `CC(C)C[C@@H]1NC(=O)[C@@H]2C[C@H](C(=O)NCCCCCNC(=O)CS)[C@H](c3cccc(OCCO)c3)N2C1=O`, the z-score is 1.28 in [1]; -0.646 in [2]; -1 in [3]; 0.134 in [4]; 0.236 in assay [5]; 0.321 (inactive) in assay [6]. The z-score in assay [7] was 0.14; in assay [8] it was 0.072; in assay [9], 0.621 (inactive); in assay [10] it was 0.474; in [11], -0.928 (inactive); in assay [12], 1.47 (inactive). In addition, the z-score in assay [14] is -1.14 (inactive); in assay [15], 0.186 (inactive); in [16] it was -0.115 (inactive); in assay [17] it was 0.673. The composite z-score in assay [13] was -0.168 (inactive); in assay [18], -0.0351; in assay [19], 1.58 (inactive); in [20] it was 0.785.
For the molecule `NC(=O)NCC#Cc1ccc2c(c1)[C@]1(C(=O)N2)[C@H](c2ccc(OCCO)cc2)N2[C@H](c3ccccc3)[C@H](c3ccccc3)OC(=O)[C@H]2[C@@H]1C(=O)Nc1nc2ccccc2s1`, the z-score is 1.17 in assay [1]; -0.348 in [2]; -0.285 in assay [3]; 1.55 in assay [4]; -3.12 in assay [5]; 2.65 (inactive) in assay [6]. Also, the z-score in [7] was -0.999; in [8], -1.68; in assay [9] it was 0.641 (inactive); in [10], 0.0219; in assay [11], 1.44 (inactive); in assay [12], 1.33 (inactive). In addition, the z-score is 3.21 (inactive) in assay [14], 0.606 (inactive) in assay [15], 0.681 (inactive) in assay [16] and 1.2 in assay [17]. The composite z-score in [13] is -0.212 (inactive); in [18], -0.0398; in assay [19] it was 0.245 (inactive); in assay [20] it was -0.587.
Consider `COC(=O)C1=CC(c2ccc(CO)cc2)=CC(c2cccs2)N(C)C=C1C(=O)OC` (stereo not given), for which the z-score is 2.32 in assay [1]; -0.0015 in assay [2]; -0.517 in assay [3]; -0.257 in assay [4]; 0.636 in assay [5]; 0.375 (inactive) in [6]. For the same molecule, the z-score in assay [7] was -0.327; in assay [8] it was 0.12; in [9], 0.446 (inactive); in assay [10] it was -0.419; in [11], -2.16 (inactive); in [12], 0.173 (inactive). Further, the z-score in assay [14] was -0.688 (inactive); in [15], 1.05 (inactive); in assay [16] it was 0.542 (inactive); in assay [17], 1.05. Moreover, the composite z-score in assay [13] is -1.75 (inactive); in assay [18], 0.0049; in assay [19], 1.84 (inactive); in [20] it was 0.302.
As to `CCN(CC)c1ccc(N2CC=CC34O[C@@H]5C=CCOC(=O)[C@@H]5[C@H]3C(=O)N(C(CO)C(C)C)[C@@H]4C2=O)cc1` (stereo not given in full), the z-score in assay [1] was 0.471; in assay [2], 0.121; in assay [3], -0.413; in [4], -0.201; in assay [5], 0.296; in assay [6], 0.688 (inactive). For the same molecule, the z-score was 1.08 in assay [7]; 0.728 in assay [8]; 0.461 (inactive) in [9]; 0.492 in assay [10]; 0.0588 (inactive) in assay [11]; 0.913 (inactive) in assay [12]. Moreover, the z-score in assay [14] is 1.24 (inactive); in assay [15] it was 1.21 (inactive); in assay [16] it was 1.09 (inactive); in assay [17], 0.687. Further, the composite z-score was 0.764 (inactive) in assay [13], 0.0139 in [18], -0.0795 (inactive) in assay [19] and -0.51 in assay [20].
